Measurements: PubChem BioAssay (NCATS)
Records with an inconclusive call do not appear. Calls of active or inactive are those of the source. Calls follow the shape of the dose curve; as a rule, active = well fitted inhibition curve with a large enough effect; inconclusive = small, poorly fitted or top-dose-only effect; inactive = flat fitted curve, though single readings scatter.

Assays:
[1] = molecular target: Luciferin 4-monooxygenase (Photinus pyralis) (UniProt P08659); assay: Biochemical firefly luciferase enzyme assay for NPC (AID 624030);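 also: purified P. pyralis luciferase at 10 nM with luciferin and ATP substrate; nearly all actives have a fitted effect of over 70% in size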
Chain of Luciferin 4-monooxygenase (Photinus pyralis) (P08659 whole entry, looked up): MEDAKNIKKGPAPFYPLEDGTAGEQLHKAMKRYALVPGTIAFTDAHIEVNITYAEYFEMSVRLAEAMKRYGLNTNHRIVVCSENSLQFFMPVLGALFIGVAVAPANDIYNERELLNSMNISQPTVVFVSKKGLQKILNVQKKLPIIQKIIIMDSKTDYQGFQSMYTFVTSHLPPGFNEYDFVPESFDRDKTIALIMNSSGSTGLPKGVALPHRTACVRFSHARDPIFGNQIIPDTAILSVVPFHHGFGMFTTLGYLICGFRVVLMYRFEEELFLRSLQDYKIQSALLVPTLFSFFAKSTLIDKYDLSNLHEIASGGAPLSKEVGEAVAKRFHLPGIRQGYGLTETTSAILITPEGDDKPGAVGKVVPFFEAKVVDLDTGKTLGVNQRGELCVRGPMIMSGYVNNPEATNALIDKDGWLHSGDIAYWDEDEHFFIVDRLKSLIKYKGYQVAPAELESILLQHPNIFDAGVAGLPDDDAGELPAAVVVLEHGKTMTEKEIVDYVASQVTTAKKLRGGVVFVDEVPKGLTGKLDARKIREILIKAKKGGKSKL
Summary of the method: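 Counter-screen for direct inhibition of the luciferase enzyme by approved-drug library compounds, run at 10 nM enzyme in 50 mM Tris acetate (final). Luminescence was read within 5 min of enzyme-buffer addition and normalized to PTC124 versus DMSO (0%).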

7G8 = assay: qHTS profiling for inhibitors of Plasmodium falciparum proliferation (AID 504749); also: nearly all actives have a fitted effect of over 60% in size; also: potency is read from the fitted curve at half-maximal effect; settings: P. falciparum in erythrocytes, SYBR Green DNA, 72 h; series mostly up to 12.8 µM
Summary of the method: (§1)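 Parasite proliferation within erythrocytes, 72 h exposure. Endpoint: SYBR Green I fluorescence after overnight lysis at room temperature. Controls: 0.29 uM artemisinin, DMSO.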

AA1029 = assay: as above; settings: P. falciparum in erythrocytes, SYBR Green DNA, 72 h; series mostly up to 12.8 µM
Summary of the method: as §1

ATS95 = assay: as above; settings: P. falciparum in erythrocytes, SYBR Green DNA, 72 h; series mostly up to 12.8 µM
Summary of the method: as §1

CP194 = assay: as above; settings: P. falciparum in erythrocytes, SYBR Green DNA, 72 h; series mostly up to 12.8 µM
Summary of the method: as §1

CP215 = assay: as above; settings: P. falciparum in erythrocytes, SYBR Green DNA, 72 h; series mostly up to 12.8 µM
Summary of the method: as §1

CP250 = assay: as above; settings: P. falciparum in erythrocytes, SYBR Green DNA, 72 h; series mostly up to 12.8 µM
Summary of the method: as §1

CP256 = assay: as above; settings: P. falciparum in erythrocytes, SYBR Green DNA, 72 h; series mostly up to 12.8 µM
Summary of the method: as §1

CP266 = assay: as above; settings: P. falciparum in erythrocytes, SYBR Green DNA, 72 h; series mostly up to 12.8 µM
Summary of the method: as §1

CP286 = assay: as above; settings: P. falciparum in erythrocytes, SYBR Green DNA, 72 h; series mostly up to 12.8 µM
Summary of the method: as §1

DIV17 = assay: as above; settings: P. falciparum in erythrocytes, SYBR Green DNA, 72 h; series mostly up to 12.8 µM
Summary of the method: as §1

Dd2 = assay: as above; settings: P. falciparum in erythrocytes, SYBR Green DNA, 72 h; series mostly up to 12.8 µM
Summary of the method: as §1

FAB9 = assay: as above; settings: P. falciparum in erythrocytes, SYBR Green DNA, 72 h; series mostly up to 12.8 µM
Summary of the method: as §1

GB4 = assay: as above; settings: P. falciparum in erythrocytes, SYBR Green DNA, 72 h; series mostly up to 12.8 µM
Summary of the method: as §1

ICS = assay: as above; settings: P. falciparum in erythrocytes, SYBR Green DNA, 72 h; series mostly up to 12.8 µM
Summary of the method: as §1

JCK = assay: as above; settings: P. falciparum in erythrocytes, SYBR Green DNA, 72 h; series mostly up to 12.8 µM
Summary of the method: as §1

P93_24 = assay: as above; settings: P. falciparum in erythrocytes, SYBR Green DNA, 72 h; series mostly up to 12.8 µM
Summary of the method: as §1

P94_40 = assay: as above; settings: P. falciparum in erythrocytes, SYBR Green DNA, 72 h; series mostly up to 12.8 µM
Summary of the method: as §1

PC15 = assay: as above; settings: P. falciparum in erythrocytes, SYBR Green DNA, 72 h; series mostly up to 12.8 µM
Summary of the method: as §1

TAB109 = assay: as above; settings: P. falciparum in erythrocytes, SYBR Green DNA, 72 h; series mostly up to 12.8 µM
Summary of the method: as §1

Measured: Potency

C[C@H](CCC(=O)O)[C@H]1CC[C@@H]2[C@@H]3[C@@H](O)C[C@H]4C[C@@H](O)CC[C@@]4(C)[C@H]3CC[C@@]21C
inactive: all assays above

CC(C)(C)NC[C@@H](O)COc1ccccc1C1CCCC1
active: 7G8 0.708 µM | AA1029 2.82 µM | ATS95 3.55 µM | CP194 5.73 µM | CP215 4.55 µM | CP256 3.98 µM | CP286 3.55 µM | DIV17 3.22 µM | Dd2 1.58 µM | GB4 1.81 µM | ICS 1.41 µM | JCK 3.16 µM | P93_24 2.24 µM | P94_40 3.98 µM | PC15 2.51 µM | TAB109 3.16 µM
inactive: [1]

NC(=O)c1cc[n+](CC2=C(C(=O)[O-])N3C(=O)[C@@H](NC(=O)Cc4cccs4)[C@@H]3SC2)cc1
not listed: [1] | 7G8
inactive: all other assays above

c1ccc2c(c1)CCC[C@@H]2C1=NCCN1
inactive: all assays above

CN(C)CCOC(=O)[C@@H](c1ccccc1)C1(O)CCCC1
not listed: [1] | CP266 | Dd2 | GB4 | P93_24
inactive: all other assays above

Clc1ccc([C@H](Cn2ccnc2)OCc2c(Cl)cccc2Cl)c(Cl)c1
active: 7G8 1.58 µM | CP215 5.73 µM | CP250 2.51 µM | DIV17 4.05 µM | Dd2 3.55 µM | GB4 4.55 µM | ICS 1.58 µM | P93_24 0.794 µM | P94_40 3.16 µM | TAB109 2.82 µM
inactive: [1]

Cc1ccsc1/C=C\C1=NCCCN1C
not listed: [1]
inactive: all other assays above

Cc1cccc(CN2CCN([C@@H](c3ccccc3)c3ccc(Cl)cc3)CC2)c1
inactive: CP194 | CP215 | CP256 | CP266 | FAB9 | JCK
active: 7G8 3.55 µM | ICS 2.82 µM

O=C1O[C@@H]([C@@H](O)CO)[C@@H](O)[C@H]1O
not listed: TAB109
inactive: all other assays above

CCCC[C@H](CC)CN1CN(C[C@@H](CC)CCCC)CC(C)(N)C1
active: ICS 4.47 µM
not listed: 7G8 | CP286
inactive: all other assays above

O=C(O)COCCN1CCN([C@@H](c2ccccc2)c2ccc(Cl)cc2)CC1
not listed: [1] | 7G8 | DIV17 | GB4 | ICS | P93_24
inactive: all other assays above

Clc1ccc([C@H](Cn2ccnc2)OCc2csc3c(Cl)cccc23)c(Cl)c1
inactive: [1] | CP266
active: 7G8 1.41 µM | DIV17 7.21 µM | Dd2 3.55 µM | GB4 5.1 µM | ICS 2 µM | P93_24 2 µM | P94_40 3.55 µM

CN1CCO[C@H](c2ccccc2)c2ccccc2C1
inactive: [1] | 7G8 | CP215 | CP250 | CP266 | CP286 | FAB9 | ICS | JCK | PC15

COc1ccc([C@@H]2CC(=O)c3c(O)cc(O[C@H]4O[C@@H](CO[C@H]5O[C@@H](C)[C@@H](O)[C@@H](O)[C@@H]5O)[C@@H](O)[C@@H](O)[C@@H]4O)cc3O2)cc1O
inactive: all assays above

CCN1CCC[C@@H](OC(=O)C(c2ccccc2)c2ccccc2)C1
inactive: ATS95 | CP250 | CP266 | CP286 | FAB9 | JCK

CC1(C)[C@@H](OC(=O)CCC(=O)O)CC[C@@]2(C)[C@H]1CC[C@@]1(C)[C@H]2C(=O)C=C2[C@H]3C[C@](C)(C(=O)O)CC[C@]3(C)CC[C@@]21C
not listed: [1]
inactive: all other assays above

C[C@@H](CNC1CCCCC1)OC(=O)c1ccccc1
active: 7G8 0.891 µM | DIV17 4.55 µM | Dd2 4.47 µM | GB4 4.55 µM | ICS 1.78 µM | P93_24 3.16 µM | P94_40 3.55 µM | TAB109 3.55 µM
inactive: [1] | CP266

CC[C@](C)(CN(C)C)OC(=O)c1ccccc1
active: Dd2 5.01 µM
not listed: GB4 | P93_24
inactive: all other assays above

CCN(CCCCOC(=O)c1ccc(OC)c(OC)c1)[C@@H](C)Cc1ccc(OC)cc1
not listed: 7G8 | ATS95 | CP194 | CP286 | DIV17 | ICS | P94_40 | TAB109
inactive: all other assays above

COc1cc2nc(N3CCN(C(=O)[C@@H]4CCCO4)CC3)nc(N)c2cc1OC
not listed: CP266
inactive: all other assays above

CO[C@]1(NC(=O)[C@H](C(=O)O)c2ccc(O)cc2)C(=O)N2C(C(=O)O)=C(CSc3nnnn3C)CO[C@H]21
inactive: all assays above

COC(=O)[C@@H]1[C@@H]2C[C@H]3c4[nH]c5cc(OC)ccc5c4CCN3C[C@@H]2C[C@H](OC(=O)/C=C\c2cc(OC)c(OC)c(OC)c2)[C@H]1OC
active: 7G8 3.16 µM | AA1029 3.16 µM | GB4 5.1 µM | ICS 4.47 µM | P93_24 3.16 µM
inactive: [1] | CP266 | FAB9

CC1(C)S[C@@H]2[C@H](NC(=O)[C@@H](N)c3ccccc3)C(=O)N2[C@H]1C(=O)O[C@H]1OC(=O)c2ccccc21
inactive: all assays above

O=C(OC[C@@H](O)CO)c1ccccc1Nc1ccnc2cc(Cl)ccc12
active: 7G8 3.98 µM
not listed: CP256 | CP286 | DIV17 | GB4 | ICS
inactive: all other assays above

O=C(O)[C@@H]1[C@@H]2C[C@H]3c4[nH]c5ccccc5c4CCN3C[C@@H]2CC[C@@H]1O
active: DIV17 5.73 µM
inactive: [1] | CP250 | Dd2 | JCK

NC[C@@H]1O[C@@H](O[C@H]2[C@H](O)[C@H](O[C@@H]3O[C@H](CO)[C@@H](O)[C@H](N)[C@@H]3O)[C@@H](N)C[C@H]2N)[C@H](N)C[C@@H]1O
inactive: all assays above

CN1CCC[C@@H](CC2c3ccccc3Sc3ccccc32)C1
inactive: [1] | CP250 | CP256 | CP266 | FAB9
active: 7G8 3.98 µM

C=Cc1c(C)c2cc3nc(cc4[nH]c(cc5nc(cc1[nH]2)C(C)=C5CCC(=O)O)c(CCC(=O)OC)c4C)[C@@]1(C)C3=CC=C(C(=O)OC)[C@H]1C(=O)OC (tested in a mixture with another compound)
active: 7G8 0.355 µM | AA1029 5.01 µM | ATS95 7.94 µM | CP250 10 µM | CP286 4.47 µM | DIV17 7.57 µM | Dd2 2.24 µM | GB4 12 µM | ICS 0.501 µM | P93_24 8.91 µM | P94_40 3.55 µM | PC15 5.01 µM | TAB109 5.01 µM
inactive: [1] | CP194 | CP266
